High-throughput results deposited in PubChem BioAssay by National Center for Advancing Translational Sciences (NCATS).
Lassa entry inh: Lassa virus entry inhibition; Lassa virus pseudotype entry inhibition, cell reporter; actives 1.2% (n = 300,000); Potency, µM (doses to about 37.9 µM), actives largely listed as inhibitors; AID 540256; calls by dose curve; tested in HEK293 cells; note: nearly all actives have a fitted effect of over 50% in size
Sm TGR block: blocks Schistosoma mansoni thioredoxin glutathione reductase; purified TGR, DTNB reduction, TNB absorbance 405 nm; Potency, µM (doses to about 114 µM), usual class: inhibitors; actives 3% (n = 360,000); note: nearly all actives have a fitted effect of over 60% in size
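First, TGR (20 nM dispensed) and NADPH were mixed with compound. Second, a 15 min room-temperature incubation followed. Third, further NADPH and then DTNB were added to start the reaction. Finally, TNB absorbance was monitored kinetically.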
FMDV inh: blocks foot and mouth disease virus | FMDV antiviral cell-based qHTS | Potency, µM (highest dose often 57.9 µM), usual class: inhibitors | actives 1.2% (n = 410,000); calls by dose curve; tested in HEK293T cells; note: read-out not given here; nearly all actives have a fitted effect of over 45% in size
RE007 growth inh: less growth of the S. pombe RE007 Vpr strain; S. pombe RE007 Vpr strain, BacTiter-Glo ATP luminescence, 24 h; Potency, µM (highest dose often 92.2 µM), hits mostly inhibitors; actives 0.21% (n = 360,000); active = well fitted falling curve with a large enough effect; inconclusive = small, poorly fitted or top-dose-only effect; inactive = no such curve, though single readings can be large or run the other way; note: nearly all actives have a fitted effect of over 50% in size
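Fission yeast RE007 carrying one integrated HIV-1 vpr copy, seeded at OD 0.01 in PMG+AL medium with 23 nL pinned compound. Grown 24 h at 30 degrees; viability read by BacTiter-Glo luminescence after 5 min.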
MARV entry inh: inhibitors of Marburg virus binding or cell entry. Marburg virus pseudotyped entry inhibition, cell reporter. Potency, µM (top dose mostly 37.8 µM), hits mostly inhibitors. actives 1.8% (n = 300,000); calls by dose curve; tested in HEK293 cells
HCV inhibitor: inhibitors of hepatitis C virus infection; AID 651820; actives 3.4% (n = 340,000); Potency, µM (titrated, usually from 41.8 µM), most hits filed as inhibitors; Huh7.5.1 HCVcc-Cre infection, luciferase reporter, 44 h
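Compounds are dispensed onto cells plated 4 h earlier at 1,000 per well, with HCVcc-Cre virus (about 0.5 moi) added next. Following 44 h of culture, luminescent signal is measured for 15 sec after 15 min with substrate at room temperature.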
Large screens that a line does not name were inactive. An excerpt weighted towards active compounds, which were near 7.2% of everything screened. Unless noted, calls come from the whole dose curve; as a rule, active = well fitted curve in the direction sought with a large enough effect; inconclusive = small, poorly fitted or top-dose-only effect, or another doubt; inactive = no such curve, though single readings can be large; an effect the other way counts as inactive or inconclusive.

O=C(CCl)Nc1cccc(S(=O)(=O)NC2=NCCCCC2)c1	FMDV inh inconclusive, HCV inhibitor 6.3µM (no result: Lassa entry inh, Sm TGR block, MARV entry inh)
CCn1c(C)cc(/C=C2/NC(=O)N(CC(=O)Nc3cccc(C)c3)C2=O)c1C	none
CCCN(CC1CC1)c1cc2c(c3c1ccn3C)C1CCC2C1 (configuration not stated)	RE007 growth inh inconclusive, MARV entry inh 3.1µM (no result: Lassa entry inh, Sm TGR block, HCV inhibitor)
C=C1c2cccc(O)c2C(O)=C2C(=O)[C@]3(O)C(O)=C(C(N)=O)C(=O)[C@@H](N(C)C)[C@@H]3[C@@H](O)[C@H]12	Sm TGR block 35µM (no result: Lassa entry inh, MARV entry inh)
Cc1cccc(NC(=O)CN2C(=O)N/C(=C\c3ccc(-c4cccc(C(=O)O)c4)o3)C2=O)c1	Sm TGR block 56µM
COc1cccc(/C=C(/C(=O)OCC(N)=O)c2ccccc2)c1	none (no result: Lassa entry inh)
O=C(O)c1cccc(NC(=O)c2ccc3c(c2)C(=O)N(c2cccc([N+](=O)[O-])c2)C3=O)c1	none (no result: Lassa entry inh, MARV entry inh)
CCOC(=O)c1cnc2c(OC)cccc2c1N1CCN(c2ccccn2)CC1	Lassa entry inh inconclusive, FMDV inh 32µM, MARV entry inh 11µM, HCV inhibitor inconclusive
Cc1ccc(-n2nnnc2CNC(=O)C(C)C)cc1C	none (no result: RE007 growth inh, MARV entry inh, HCV inhibitor)
COc1cc(CNc2ncc(-c3ccc(Br)cc3)n2C)cc(OC)c1O	Sm TGR block 16µM (no result: Lassa entry inh, MARV entry inh)
CC(=O)Nc1c2c(nn1-c1ccc(C)cc1C)CSC2	none (no result: FMDV inh)
N/C(=N\OC(=O)c1ccc(Cl)cc1Cl)c1ccccn1	Lassa entry inh 5.2µM, MARV entry inh 3.7µM
O=C(c1cc(-c2cccc(Cl)c2)on1)N1CCCCCC1	Lassa entry inh inconclusive
O=C(CCN1C(=O)C2C3C=CC(C4CC34)C2C1=O)Oc1cccc2cccnc12 (configuration not stated)	RE007 growth inh 14µM, MARV entry inh 16µM, HCV inhibitor inconclusive
CCOc1ccccc1NC(=O)C(CC)n1c(C(=O)OC)cc2occc21 (configuration not stated)	MARV entry inh inconclusive (no result: Lassa entry inh, RE007 growth inh, HCV inhibitor)
CN(C)C1C(=O)C(C(N)=O)=C(O)C2(O)C(=O)C3=C(O)c4c(O)cccc4C(C)(O)C3CC12 (configuration not stated)	none (no result: Lassa entry inh, MARV entry inh)
Cc1ccc(C(=O)N/N=C\c2cc3c(cc2Br)OCO3)cn1	none
CN1C[C@H](C(=O)N[C@]2(C)O[C@@]3(O)[C@@H]4CCCN4C(=O)[C@H](Cc4ccccc4)N3C2=O)C[C@@H]2c3cccc4[nH]cc(c34)C[C@H]21	Lassa entry inh inconclusive, MARV entry inh 1.1µM (no result: Sm TGR block, FMDV inh, RE007 growth inh, HCV inhibitor)
CN(C)[C@@H]1C(=O)C(C(=O)NCN2CCCC2)=C(O)[C@@]2(O)C(=O)C3=C(O)c4c(O)cccc4[C@@](C)(O)C3CC12 (some centres not stated)	Sm TGR block 7.9µM, MARV entry inh inconclusive (no result: FMDV inh, RE007 growth inh)
COC[C@@H](O)[C@H]1OCc2cccc(OC)c2[C@H]1C=Cc1ccccc1	none (no result: Lassa entry inh, Sm TGR block, FMDV inh, RE007 growth inh, HCV inhibitor)
CCn1c2ccccc2c2cc(/C=N/NC(=O)c3ccc(O)cc3)ccc21	Lassa entry inh 5µM, MARV entry inh 7.1µM, HCV inhibitor 18µM
COc1ccc(-c2nnc(SCC(=O)NCc3ccco3)n2C)cc1	Sm TGR block 45µM
CN1C[C@H](C(=O)N[C@]2(C)O[C@@]3(O)C4CCCN4C(=O)[C@H](Cc4ccccc4)N3C2=O)C[C@@H]2c3cccc4[nH]cc(c34)C[C@H]21 (some centres not stated)	MARV entry inh 1.1µM (no result: Lassa entry inh, Sm TGR block, FMDV inh, RE007 growth inh, HCV inhibitor)
CCN(CC)c1cc2c(c3c1ccn3C)C1CCC2C1 (configuration not stated)	none (no result: Lassa entry inh, Sm TGR block, MARV entry inh, HCV inhibitor)
Cc1ccccc1OCC(=O)Nc1ccc2nc(SCC(=O)N(C)c3ccccc3)sc2c1	FMDV inh inconclusive (no result: RE007 growth inh, HCV inhibitor)
COc1ccc(Cl)cc1N=Nc1ncc[nH]1	none (no result: Lassa entry inh, Sm TGR block, RE007 growth inh, MARV entry inh, HCV inhibitor)
CC(NC(=O)Nc1ccccc1C(F)(F)F)c1c(-n2cccc2)sc2c1CCCC2 (configuration not stated)	none (no result: RE007 growth inh, HCV inhibitor)
Cc1ccc(C(=O)O)cc1NC(=S)NC(=O)C(c1ccccc1)c1ccccc1	Sm TGR block 56µM
CCCNCC(=O)Nc1cccc(S(=O)(=O)NC2=NCCCCC2)c1	none (no result: Sm TGR block)
CCCCn1c(=O)[nH]c(=O)c2c1nc(-c1ccc(OCCC)c(OCC)c1)n2CCOC	Lassa entry inh inconclusive, HCV inhibitor 25µM
CCCCSc1nc2c(cnn2-c2ccccc2)c(=O)n1N	RE007 growth inh inconclusive (no result: Lassa entry inh, Sm TGR block, MARV entry inh)
Cc1c(Cl)cccc1N1CC(c2nc3ccccc3n2Cc2ccccc2F)CC1=O (configuration not stated)	Lassa entry inh inconclusive, MARV entry inh inconclusive (no result: RE007 growth inh, HCV inhibitor)
CC(=O)NCCNc1nc2c(-c3cccc(C)c3)nnn2c2ccccc12	HCV inhibitor 14µM (no result: Lassa entry inh, MARV entry inh)
COc1ccc(C(=O)c2cnc3ccccc3c2-c2ccccc2)cc1	FMDV inh inconclusive, MARV entry inh inconclusive, HCV inhibitor 13µM
Cc1cccc(N2CCN(CCCNC(=O)c3ccc(NC(=O)C4=CSCCO4)cc3)CC2C)c1 (configuration not stated)	Lassa entry inh inconclusive, FMDV inh inconclusive, MARV entry inh inconclusive, HCV inhibitor 11µM
O=C(Cc1cccc([N+](=O)[O-])c1)NCc1nc2cccnc2n1Cc1ccc(F)cc1	none (no result: RE007 growth inh, MARV entry inh, HCV inhibitor)
COc1cccc(C=C(C(C)=O)C(=O)c2ccccc2)c1	FMDV inh 20µM (no result: Lassa entry inh, Sm TGR block, MARV entry inh, HCV inhibitor)
Cc1ccc(CN(C(=O)c2ccccc2Br)C2CCS(=O)(=O)C2)o1 (configuration not stated)	none (no result: RE007 growth inh, HCV inhibitor)
CN(C)[C@H]1C(=O)C(C(=O)NCN2CCCC2)=C(O)[C@]2(O)C(=O)C3=C(O)c4c(O)cccc4[C@](C)(O)[C@H]3C[C@H]12	MARV entry inh inconclusive (no result: Sm TGR block, FMDV inh, RE007 growth inh, HCV inhibitor)
O=Nc1c(-c2c(O)[nH]c3cc(Br)ccc23)[nH]c2ccccc12	Lassa entry inh inconclusive, MARV entry inh inconclusive, HCV inhibitor 5.6µM
Cc1oc2ncn(CC(C)C)c(=O)c2c1C(=O)NCCCN(Cc1ccccc1)C(C)C	none (no result: RE007 growth inh, MARV entry inh, HCV inhibitor)
Clc1ccc(-c2nc(/C=N/N3CCOCC3)c3ccccn23)cc1	Sm TGR block 45µM, MARV entry inh inconclusive
O=C(Nc1cccc(S(=O)(=O)NC2=NCCC2)c1)c1ccc(=O)[nH]c1	Sm TGR block 5.6µM (no result: Lassa entry inh, MARV entry inh)
O=S1(=O)c2c(F)cccc2OC(COc2ccccc2)CN1CCc1ccc(F)cc1 (configuration not stated)	Lassa entry inh inconclusive (no result: Sm TGR block, MARV entry inh)
Cc1nc(N)sc1C(=O)N/N=C/c1c[nH]c2ccccc12	MARV entry inh 2.9µM (no result: FMDV inh)
C[C@H]1CN([C@@H](C)CO)C(=O)CCCn2nncc2CO[C@H]1CN(C)S(=O)(=O)c1ccc(C#N)cc1	none (no result: Lassa entry inh, Sm TGR block, MARV entry inh, HCV inhibitor)
CCn1c2ccccc2c2cc(NC(=O)c3cc(C)on3)ccc21	Lassa entry inh inconclusive, MARV entry inh inconclusive, HCV inhibitor 14µM
O=C(O)c1ccc2c(c1)C(=O)N(c1cccc(C(=O)/C=C/c3ccccc3)c1)C2=O	Sm TGR block 25µM, FMDV inh 25µM
COc1ccc2c(c1)c(C(O)CN1CCN(Cc3ccc4c(c3)OCO4)CC1)c(C)n2C (configuration not stated)	Lassa entry inh inconclusive, Sm TGR block 25µM, MARV entry inh inconclusive, HCV inhibitor inconclusive
COc1cccc(-c2nc(CSCC(=O)NCCc3ccc(Cl)cc3)c(C)o2)c1	FMDV inh inconclusive, MARV entry inh inconclusive (no result: RE007 growth inh, HCV inhibitor)
